# ChEMBL document CHEMBL2218924, “A broad activity screen in support of a chemogenomic map for kinase signalling research and drug discovery” (Biochem J, 2013)
# Experiments:
# [1] = target: T1, Serine/threonine-protein kinase TBK1 (Homo sapiens) (UniProt Q9UHD2); conditions: at 10 µM
# T1 sequence (whole entry): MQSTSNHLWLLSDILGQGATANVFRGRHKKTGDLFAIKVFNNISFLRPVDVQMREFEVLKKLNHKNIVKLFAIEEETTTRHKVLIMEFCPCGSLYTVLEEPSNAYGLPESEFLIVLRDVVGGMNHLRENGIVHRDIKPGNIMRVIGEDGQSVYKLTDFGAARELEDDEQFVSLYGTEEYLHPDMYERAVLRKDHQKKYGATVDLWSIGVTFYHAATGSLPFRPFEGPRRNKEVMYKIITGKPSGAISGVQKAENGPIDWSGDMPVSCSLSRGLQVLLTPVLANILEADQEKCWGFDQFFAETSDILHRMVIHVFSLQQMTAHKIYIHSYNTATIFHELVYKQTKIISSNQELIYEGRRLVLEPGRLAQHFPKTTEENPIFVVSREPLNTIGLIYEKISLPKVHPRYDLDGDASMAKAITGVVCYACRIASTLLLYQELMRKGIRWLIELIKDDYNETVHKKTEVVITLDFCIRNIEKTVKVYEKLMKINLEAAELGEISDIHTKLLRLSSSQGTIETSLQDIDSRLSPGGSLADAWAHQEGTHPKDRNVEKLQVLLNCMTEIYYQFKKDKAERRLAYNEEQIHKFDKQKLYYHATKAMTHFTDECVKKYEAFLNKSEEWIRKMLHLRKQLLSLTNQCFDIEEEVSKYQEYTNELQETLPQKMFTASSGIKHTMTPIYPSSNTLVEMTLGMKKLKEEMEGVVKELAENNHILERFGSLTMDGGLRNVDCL
# [2] = target: Insulin receptor-related protein (Homo sapiens) (UniProt P14616); conditions: at 10 µM
# Chain of Insulin receptor-related protein (Homo sapiens) (P14616 27-742 limits assumed): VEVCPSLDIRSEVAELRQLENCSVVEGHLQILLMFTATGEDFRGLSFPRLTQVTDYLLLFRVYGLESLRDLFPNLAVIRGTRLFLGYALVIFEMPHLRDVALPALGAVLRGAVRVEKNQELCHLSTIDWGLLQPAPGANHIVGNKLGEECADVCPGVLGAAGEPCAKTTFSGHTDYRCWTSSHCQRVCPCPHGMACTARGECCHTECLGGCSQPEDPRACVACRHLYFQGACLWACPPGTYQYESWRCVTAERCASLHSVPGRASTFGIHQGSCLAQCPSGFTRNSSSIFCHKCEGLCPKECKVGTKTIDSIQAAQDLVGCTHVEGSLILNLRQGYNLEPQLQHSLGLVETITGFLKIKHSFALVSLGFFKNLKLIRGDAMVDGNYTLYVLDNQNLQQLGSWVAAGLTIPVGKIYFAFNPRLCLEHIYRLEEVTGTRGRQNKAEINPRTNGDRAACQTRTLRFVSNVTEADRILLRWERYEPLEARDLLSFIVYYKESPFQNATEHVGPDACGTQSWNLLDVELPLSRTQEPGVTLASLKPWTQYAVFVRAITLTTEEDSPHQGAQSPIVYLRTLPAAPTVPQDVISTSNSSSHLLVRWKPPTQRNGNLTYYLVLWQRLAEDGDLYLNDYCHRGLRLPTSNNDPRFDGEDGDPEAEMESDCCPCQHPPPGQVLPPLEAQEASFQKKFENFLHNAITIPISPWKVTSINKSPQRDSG
# Chain of Insulin receptor-related protein (Homo sapiens) (P14616 747-1297 limits assumed): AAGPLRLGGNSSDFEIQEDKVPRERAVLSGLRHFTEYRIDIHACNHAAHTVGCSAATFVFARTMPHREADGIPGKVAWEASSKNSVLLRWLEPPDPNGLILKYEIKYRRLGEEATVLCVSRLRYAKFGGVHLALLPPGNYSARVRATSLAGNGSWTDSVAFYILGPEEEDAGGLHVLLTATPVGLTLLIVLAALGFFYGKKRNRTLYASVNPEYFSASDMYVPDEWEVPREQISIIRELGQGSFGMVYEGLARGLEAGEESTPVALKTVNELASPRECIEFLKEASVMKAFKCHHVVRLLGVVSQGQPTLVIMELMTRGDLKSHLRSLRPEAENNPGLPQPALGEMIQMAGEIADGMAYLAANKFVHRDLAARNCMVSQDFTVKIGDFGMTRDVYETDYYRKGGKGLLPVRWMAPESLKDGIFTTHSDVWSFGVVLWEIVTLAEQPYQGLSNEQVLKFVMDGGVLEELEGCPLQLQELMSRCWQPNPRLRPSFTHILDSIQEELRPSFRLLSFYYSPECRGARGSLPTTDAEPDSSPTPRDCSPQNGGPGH
# [3] = target: T2, Inhibitor of nuclear factor kappa-B kinase subunit alpha (Homo sapiens) (UniProt O15111); conditions: at 1 µM
# T2 sequence (whole entry): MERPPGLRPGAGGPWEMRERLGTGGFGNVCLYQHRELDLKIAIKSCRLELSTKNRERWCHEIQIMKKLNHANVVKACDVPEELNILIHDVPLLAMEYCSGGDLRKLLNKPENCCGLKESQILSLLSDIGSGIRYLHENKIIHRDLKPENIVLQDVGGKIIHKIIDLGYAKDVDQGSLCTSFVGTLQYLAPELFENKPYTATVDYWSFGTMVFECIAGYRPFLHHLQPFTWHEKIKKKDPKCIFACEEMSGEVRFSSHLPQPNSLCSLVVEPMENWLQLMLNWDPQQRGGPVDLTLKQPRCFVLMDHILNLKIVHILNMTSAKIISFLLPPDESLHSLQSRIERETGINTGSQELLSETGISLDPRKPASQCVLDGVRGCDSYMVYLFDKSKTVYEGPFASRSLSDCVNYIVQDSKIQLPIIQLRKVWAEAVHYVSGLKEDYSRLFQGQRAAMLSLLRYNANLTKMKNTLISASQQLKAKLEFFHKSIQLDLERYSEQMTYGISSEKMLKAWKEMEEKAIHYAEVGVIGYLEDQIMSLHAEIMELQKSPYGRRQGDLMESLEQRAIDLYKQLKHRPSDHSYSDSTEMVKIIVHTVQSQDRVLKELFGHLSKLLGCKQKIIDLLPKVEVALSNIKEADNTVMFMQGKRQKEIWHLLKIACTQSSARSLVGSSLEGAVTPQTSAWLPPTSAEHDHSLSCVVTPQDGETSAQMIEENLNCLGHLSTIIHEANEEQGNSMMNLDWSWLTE
# [4] = target: T2, Inhibitor of nuclear factor kappa-B kinase subunit alpha (Homo sapiens); conditions: at 10 µM
# [5] = target: Interleukin-1 receptor-associated kinase 1 (Homo sapiens) (UniProt P51617); conditions: at 1 µM
# Chain of Interleukin-1 receptor-associated kinase 1 (Homo sapiens) (P51617 whole entry, looked up): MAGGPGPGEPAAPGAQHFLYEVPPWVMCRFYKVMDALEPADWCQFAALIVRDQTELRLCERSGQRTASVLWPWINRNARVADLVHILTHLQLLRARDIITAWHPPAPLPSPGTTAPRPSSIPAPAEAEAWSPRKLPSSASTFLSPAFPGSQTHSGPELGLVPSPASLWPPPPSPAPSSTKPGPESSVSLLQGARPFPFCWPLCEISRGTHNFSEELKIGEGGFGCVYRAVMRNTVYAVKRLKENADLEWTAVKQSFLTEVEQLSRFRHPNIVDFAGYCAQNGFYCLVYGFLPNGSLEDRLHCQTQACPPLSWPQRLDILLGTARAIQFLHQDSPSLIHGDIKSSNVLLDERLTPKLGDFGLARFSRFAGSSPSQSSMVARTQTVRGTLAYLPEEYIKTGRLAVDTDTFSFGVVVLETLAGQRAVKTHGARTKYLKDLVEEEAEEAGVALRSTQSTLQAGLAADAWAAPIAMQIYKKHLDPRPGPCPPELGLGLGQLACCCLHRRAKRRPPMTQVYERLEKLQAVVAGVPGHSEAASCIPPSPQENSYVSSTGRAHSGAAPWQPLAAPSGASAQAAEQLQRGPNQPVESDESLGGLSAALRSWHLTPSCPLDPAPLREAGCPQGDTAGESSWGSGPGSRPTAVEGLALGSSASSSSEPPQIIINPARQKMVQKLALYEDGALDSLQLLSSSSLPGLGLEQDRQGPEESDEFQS
# [6] = target: Interleukin-1 receptor-associated kinase 1 (Homo sapiens) (UniProt P51617); conditions: at 10 µM
# [7] = target: Insulin receptor-related protein (Homo sapiens) (UniProt P14616); conditions: at 1 µM
# [8] = target: Insulin receptor (Homo sapiens) (UniProt P06213); conditions: at 1 µM
# Chain of Insulin receptor (Homo sapiens) (P06213 28-758 limits assumed): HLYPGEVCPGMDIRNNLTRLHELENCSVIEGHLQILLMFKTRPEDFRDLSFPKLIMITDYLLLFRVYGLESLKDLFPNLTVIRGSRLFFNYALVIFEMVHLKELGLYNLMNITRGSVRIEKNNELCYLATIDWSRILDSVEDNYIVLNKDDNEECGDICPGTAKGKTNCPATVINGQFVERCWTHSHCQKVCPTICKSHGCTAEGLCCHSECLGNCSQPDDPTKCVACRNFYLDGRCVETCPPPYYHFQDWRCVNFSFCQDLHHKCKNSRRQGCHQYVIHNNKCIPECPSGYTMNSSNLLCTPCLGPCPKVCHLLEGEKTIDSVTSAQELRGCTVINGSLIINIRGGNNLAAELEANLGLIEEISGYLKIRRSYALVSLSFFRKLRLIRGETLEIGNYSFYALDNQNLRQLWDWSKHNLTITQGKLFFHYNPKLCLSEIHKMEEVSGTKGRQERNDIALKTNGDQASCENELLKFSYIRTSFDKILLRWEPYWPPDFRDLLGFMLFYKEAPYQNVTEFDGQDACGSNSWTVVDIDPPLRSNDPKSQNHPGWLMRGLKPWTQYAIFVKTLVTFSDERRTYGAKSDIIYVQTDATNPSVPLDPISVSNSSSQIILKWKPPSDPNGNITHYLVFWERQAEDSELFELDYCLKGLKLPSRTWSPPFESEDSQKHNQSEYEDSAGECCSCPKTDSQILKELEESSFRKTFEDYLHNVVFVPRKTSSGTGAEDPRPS
# Chain of Insulin receptor (Homo sapiens) (P06213 763-1382 limits assumed): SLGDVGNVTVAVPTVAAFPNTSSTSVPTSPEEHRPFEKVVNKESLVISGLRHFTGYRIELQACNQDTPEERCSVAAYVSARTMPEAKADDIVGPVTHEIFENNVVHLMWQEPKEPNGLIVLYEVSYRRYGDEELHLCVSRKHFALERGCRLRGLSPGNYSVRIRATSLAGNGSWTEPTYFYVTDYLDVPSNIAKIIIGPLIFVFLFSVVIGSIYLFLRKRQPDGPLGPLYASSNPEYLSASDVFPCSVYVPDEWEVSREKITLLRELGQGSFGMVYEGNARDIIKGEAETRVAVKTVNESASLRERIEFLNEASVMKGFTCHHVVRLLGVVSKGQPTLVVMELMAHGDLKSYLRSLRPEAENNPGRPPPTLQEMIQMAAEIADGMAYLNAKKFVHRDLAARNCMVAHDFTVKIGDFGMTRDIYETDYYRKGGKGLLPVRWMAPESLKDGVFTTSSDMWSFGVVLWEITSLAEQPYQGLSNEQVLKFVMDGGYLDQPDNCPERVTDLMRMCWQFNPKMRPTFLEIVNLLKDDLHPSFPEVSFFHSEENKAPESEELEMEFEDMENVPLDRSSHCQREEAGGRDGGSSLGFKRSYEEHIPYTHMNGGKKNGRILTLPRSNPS
# [9] = target: Insulin receptor (Homo sapiens) (UniProt P06213); conditions: at 1 µM; remark: listed apart in the source
# [10] = target: Insulin receptor (Homo sapiens) (UniProt P06213); conditions: at 10 µM
# [11] = target: T3, Interleukin-1 receptor-associated kinase 4 (Homo sapiens) (UniProt Q9NWZ3); conditions: at 1 µM
# T3 sequence (whole entry): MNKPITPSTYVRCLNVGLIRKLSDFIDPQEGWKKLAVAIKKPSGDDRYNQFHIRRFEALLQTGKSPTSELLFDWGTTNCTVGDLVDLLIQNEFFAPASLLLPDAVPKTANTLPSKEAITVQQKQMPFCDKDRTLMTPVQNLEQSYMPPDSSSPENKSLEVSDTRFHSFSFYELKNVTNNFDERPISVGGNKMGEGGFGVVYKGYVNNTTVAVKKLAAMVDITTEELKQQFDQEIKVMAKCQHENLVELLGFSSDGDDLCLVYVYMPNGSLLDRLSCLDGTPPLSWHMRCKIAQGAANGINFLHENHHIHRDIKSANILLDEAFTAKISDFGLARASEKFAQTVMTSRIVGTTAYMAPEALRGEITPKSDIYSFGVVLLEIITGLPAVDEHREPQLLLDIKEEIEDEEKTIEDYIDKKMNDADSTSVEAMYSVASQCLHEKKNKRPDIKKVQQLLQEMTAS
# [12] = target: T3, Interleukin-1 receptor-associated kinase 4 (Homo sapiens); conditions: at 10 µM
# [13] = target: T4, Tyrosine-protein kinase ITK/TSK (Homo sapiens) (UniProt Q08881); conditions: at 1 µM
# T4 sequence (whole entry): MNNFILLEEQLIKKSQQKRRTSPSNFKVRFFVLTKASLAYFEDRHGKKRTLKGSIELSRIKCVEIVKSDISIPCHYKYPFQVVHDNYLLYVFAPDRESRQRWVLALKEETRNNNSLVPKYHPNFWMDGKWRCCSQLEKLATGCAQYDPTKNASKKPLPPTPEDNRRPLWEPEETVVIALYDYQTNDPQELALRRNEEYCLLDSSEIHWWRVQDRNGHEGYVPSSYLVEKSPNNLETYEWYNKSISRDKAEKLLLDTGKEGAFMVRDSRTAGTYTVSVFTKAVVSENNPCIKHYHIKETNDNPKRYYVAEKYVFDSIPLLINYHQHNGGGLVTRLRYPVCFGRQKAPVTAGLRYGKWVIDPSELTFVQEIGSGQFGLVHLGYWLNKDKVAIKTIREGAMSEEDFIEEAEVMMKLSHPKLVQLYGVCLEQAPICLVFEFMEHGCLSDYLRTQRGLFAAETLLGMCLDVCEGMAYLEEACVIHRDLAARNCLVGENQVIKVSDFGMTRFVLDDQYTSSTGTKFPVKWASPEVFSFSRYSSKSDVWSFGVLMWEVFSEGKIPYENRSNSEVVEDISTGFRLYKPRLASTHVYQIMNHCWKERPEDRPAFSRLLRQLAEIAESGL
# [14] = target: T5, TGF-beta receptor type-1 (Homo sapiens) (UniProt P36897); conditions: at 10 µM
# T5 sequence (whole entry): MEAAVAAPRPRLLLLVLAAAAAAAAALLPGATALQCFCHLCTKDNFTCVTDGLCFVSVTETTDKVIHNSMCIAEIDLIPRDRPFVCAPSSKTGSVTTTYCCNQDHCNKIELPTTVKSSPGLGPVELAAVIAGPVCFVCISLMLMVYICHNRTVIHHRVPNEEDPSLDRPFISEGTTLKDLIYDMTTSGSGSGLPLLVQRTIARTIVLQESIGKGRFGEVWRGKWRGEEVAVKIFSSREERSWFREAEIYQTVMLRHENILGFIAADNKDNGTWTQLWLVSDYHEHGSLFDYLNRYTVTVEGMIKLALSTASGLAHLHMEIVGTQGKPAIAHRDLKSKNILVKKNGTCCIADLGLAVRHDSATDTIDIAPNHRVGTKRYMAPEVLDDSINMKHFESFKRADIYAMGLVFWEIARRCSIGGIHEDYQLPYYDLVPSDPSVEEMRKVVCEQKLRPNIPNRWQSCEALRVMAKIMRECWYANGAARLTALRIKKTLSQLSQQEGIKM
# [15] = target: T6, Inhibitor of nuclear factor kappa-B kinase subunit beta (Homo sapiens) (UniProt O14920); conditions: at 1 µM
# T6 sequence (whole entry): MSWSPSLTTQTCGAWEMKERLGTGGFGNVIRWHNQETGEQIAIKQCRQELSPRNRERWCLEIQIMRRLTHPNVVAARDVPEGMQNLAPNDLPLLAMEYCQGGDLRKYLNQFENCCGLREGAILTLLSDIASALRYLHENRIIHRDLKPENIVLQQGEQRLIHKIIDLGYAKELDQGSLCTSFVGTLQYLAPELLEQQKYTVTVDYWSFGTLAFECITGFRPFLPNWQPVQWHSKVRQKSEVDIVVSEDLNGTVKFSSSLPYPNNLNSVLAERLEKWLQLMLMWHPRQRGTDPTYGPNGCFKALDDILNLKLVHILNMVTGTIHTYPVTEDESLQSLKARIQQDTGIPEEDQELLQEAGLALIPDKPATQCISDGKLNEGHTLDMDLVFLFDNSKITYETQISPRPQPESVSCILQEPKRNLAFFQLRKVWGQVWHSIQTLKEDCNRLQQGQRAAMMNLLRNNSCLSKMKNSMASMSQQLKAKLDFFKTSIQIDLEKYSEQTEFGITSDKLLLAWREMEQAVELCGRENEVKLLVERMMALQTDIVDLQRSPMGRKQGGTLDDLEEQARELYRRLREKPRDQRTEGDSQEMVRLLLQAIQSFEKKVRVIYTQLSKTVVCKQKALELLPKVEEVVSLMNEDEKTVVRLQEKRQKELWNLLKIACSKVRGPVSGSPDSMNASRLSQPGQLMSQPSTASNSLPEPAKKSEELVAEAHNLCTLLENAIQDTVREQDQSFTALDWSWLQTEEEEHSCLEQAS
# [16] = target: Insulin-like growth factor 1 receptor (Homo sapiens) (UniProt P08069); conditions: at 10 µM
# Chain of Insulin-like growth factor 1 receptor (Homo sapiens) (P08069 31-736 limits assumed): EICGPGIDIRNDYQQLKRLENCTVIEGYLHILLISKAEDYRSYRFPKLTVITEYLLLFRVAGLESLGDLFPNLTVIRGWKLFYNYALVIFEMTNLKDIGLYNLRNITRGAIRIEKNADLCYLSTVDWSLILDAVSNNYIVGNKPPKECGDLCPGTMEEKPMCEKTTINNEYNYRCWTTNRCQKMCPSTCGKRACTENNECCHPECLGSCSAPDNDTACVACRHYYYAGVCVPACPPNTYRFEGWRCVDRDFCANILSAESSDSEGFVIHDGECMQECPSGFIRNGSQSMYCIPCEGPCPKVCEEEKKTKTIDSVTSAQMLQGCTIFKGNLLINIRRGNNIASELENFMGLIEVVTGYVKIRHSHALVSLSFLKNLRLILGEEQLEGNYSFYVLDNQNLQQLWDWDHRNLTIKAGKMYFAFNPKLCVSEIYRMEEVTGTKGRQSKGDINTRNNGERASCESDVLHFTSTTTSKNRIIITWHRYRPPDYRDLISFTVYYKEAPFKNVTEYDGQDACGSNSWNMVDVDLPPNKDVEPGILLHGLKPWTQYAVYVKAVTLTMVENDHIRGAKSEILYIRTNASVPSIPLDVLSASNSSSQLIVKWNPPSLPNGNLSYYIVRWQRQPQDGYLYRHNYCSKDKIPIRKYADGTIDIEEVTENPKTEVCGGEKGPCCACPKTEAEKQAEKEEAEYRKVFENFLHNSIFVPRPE
# Chain of Insulin-like growth factor 1 receptor (Homo sapiens) (P08069 741-1367 limits assumed): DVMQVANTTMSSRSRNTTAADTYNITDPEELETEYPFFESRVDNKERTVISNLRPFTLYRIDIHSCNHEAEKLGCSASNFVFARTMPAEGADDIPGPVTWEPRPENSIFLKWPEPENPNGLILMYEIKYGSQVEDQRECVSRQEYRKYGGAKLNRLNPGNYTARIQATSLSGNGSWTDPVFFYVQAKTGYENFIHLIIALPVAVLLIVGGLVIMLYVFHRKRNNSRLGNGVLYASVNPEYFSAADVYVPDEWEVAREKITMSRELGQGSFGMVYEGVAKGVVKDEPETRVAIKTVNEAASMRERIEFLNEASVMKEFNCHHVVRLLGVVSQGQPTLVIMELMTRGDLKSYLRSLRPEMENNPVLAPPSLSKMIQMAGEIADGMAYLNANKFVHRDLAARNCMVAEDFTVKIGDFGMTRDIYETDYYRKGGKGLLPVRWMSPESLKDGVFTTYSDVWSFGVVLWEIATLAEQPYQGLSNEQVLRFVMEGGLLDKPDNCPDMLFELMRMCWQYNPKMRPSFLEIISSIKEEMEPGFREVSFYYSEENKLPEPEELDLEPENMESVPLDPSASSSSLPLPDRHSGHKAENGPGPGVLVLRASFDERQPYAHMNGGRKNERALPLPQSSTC
# [17] = target: Insulin receptor (Homo sapiens) (UniProt P06213); conditions: at 10 µM; remark: listed apart in the source
# [18] = target: T5, TGF-beta receptor type-1 (Homo sapiens); conditions: at 1 µM
# [19] = target: Insulin-like growth factor 1 receptor (Homo sapiens) (UniProt P08069); conditions: at 1 µM
# [20] = target: T6, Inhibitor of nuclear factor kappa-B kinase subunit beta (Homo sapiens); conditions: at 10 µM
smiles,measurement,setting,value
O=c1cc(N2CCOCC2)oc2c(-c3ccccc3)cccc12,residual activity,[1],55%
same,residual activity,[2],75%
NC(=O)c1cccc(-c2cc(Nc3ccc(OC(F)(F)F)cc3)ncn2)c1,residual activity,[1],79%
same,residual activity,[3],128%
same,residual activity,[4],149%
same,residual activity,[5],95%
same,residual activity,[6],93%
same,residual activity,[7],139%
same,residual activity,[2],98%
O=C1Cc2c([nH]c3ccc(Br)cc23)-c2ccccc2N1,residual activity,[1],31%
same,residual activity,[8],95%
same,residual activity,[9],93%
same,residual activity,[10],81%
same,residual activity,[5],94%
same,residual activity,[6],68%
same,residual activity,[11],81%
same,residual activity,[12],36%
same,residual activity,[2],82%
same,residual activity,[13],83%
O=C1Nc2ccccc2/C1=C\c1c(Cl)[nH]c2ccccc12,residual activity,[1],43%
same,residual activity,[14],74%
same,residual activity,[12],69%
O=C1Cc2c([nH]c3ccc([N+](=O)[O-])cc23)-c2ccccc2N1,residual activity,[1],37%
same,residual activity,[14],65%
same,residual activity,[3],114%
same,residual activity,[4],101%
Nc1nccc(-c2c(-c3ccc(F)cc3)ncn2C2CCNCC2)n1,residual activity,[1],69%
same,residual activity,[3],120%
same,residual activity,[15],116%
same,residual activity,[7],140%
Fc1ccc(-c2nc3n(c2-c2ccncc2)CCS3)cc1,residual activity,[1],89%
same,residual activity,[7],128%
O=C1NC(=O)C(c2c[nH]c3ccccc23)=C1c1c[nH]c2ccccc12,residual activity,[1],14%
same,residual activity,[16],76%
same,residual activity,[17],62%
same,residual activity,[9],100%
same,residual activity,[11],81%
same,residual activity,[12],27%
same,residual activity,[7],120%
same,residual activity,[2],37%
same,residual activity,[13],100%
O=C(Nc1nc2ccccc2n1CCN1CCOCC1)c1cccc([N+](=O)[O-])c1,residual activity,[1],60%
same,residual activity,[18],76%
same,residual activity,[5],11%
same,residual activity,[6],16%
same,residual activity,[11],13%
same,residual activity,[12],15%
same,residual activity,[13],74%
O=C1NC(=O)C(c2cn(CCCO)c3ncccc23)=C1c1cnccn1,residual activity,[1],67%
same,residual activity,[8],122%
same,residual activity,[17],96%
same,residual activity,[9],94%
same,residual activity,[10],92%
same,residual activity,[5],98%
same,residual activity,[6],98%
same,residual activity,[11],87%
same,residual activity,[12],70%
same,residual activity,[13],94%
Cc1cc(C)c(/C=C2\C(=O)Nc3ccccc32)[nH]1,residual activity,[1],52%
same,residual activity,[4],73%
same,residual activity,[5],76%
same,residual activity,[6],75%
same,residual activity,[11],39%
same,residual activity,[12],13%
same,residual activity,[7],65%
same,residual activity,[2],3%
Oc1cccc(-c2nc(N3CCOCC3)c3oc4ncccc4c3n2)c1,residual activity,[1],67%
same,residual activity,[18],82%
same,residual activity,[14],91%
same,residual activity,[7],128%
same,residual activity,[2],84%
Nc1ncnc2c1cnn2-c1ccccc1,residual activity,[18],92%
same,residual activity,[19],88%
same,residual activity,[16],76%
same,residual activity,[4],85%
same,residual activity,[15],97%
same,residual activity,[20],86%
same,residual activity,[5],93%
same,residual activity,[6],84%
same,residual activity,[12],84%
same,residual activity,[7],135%
same,residual activity,[2],93%
same,residual activity,[13],102%
